From the supplement of paper PMC12350171
Counter-ions that a name gives are not always drawn.

Assays:
Settings in all cases: 20 µM
[1] = system: Salmonella enterica typhimurium; experiment: growth AUC normalised to DMSO control (fraction of control); higher = less growth inhibition, active = hit call of the paper
Procedure, shortened: (§1)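 For the AUC endpoint, growth curves were integrated by the trapezoidal rule up to the exponential-to-stationary transition and normalised to DMSO controls on the same plate. The curves came from OD578 readings taken hourly for 24 h, in three biological replicates. Pathogens had been passaged anaerobically twice and inoculated at an OD578 of 0.01 into pre-reduced mGAM plates carrying 20 μM compound and 1% DMSO, sealed with breathable membranes. Medium for Haemophilus parainfluenzae also contained hemin and NAD.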

Shigella flexneri = experiment: as above
Procedure, shortened: as §1

Vibrio cholerae = experiment: as above
Procedure, shortened: as §1

[2] = system: Yersinia pseudotuberculosis; experiment: as above
Procedure, shortened: as §1

P. vulgatus RND KO = experiment: growth AUC normalised to DMSO control (median) (fraction of control); higher = less growth inhibition, active = hit call of the paper
Procedure, shortened: (§2)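 After two overnight anaerobic passages, strains were inoculated at OD578 0.01 into mGAM in 96-well plates containing approved-drug library compounds at 20 μM and 1% DMSO. Growth was followed by reading OD578 hourly for 24 h within an anaerobic incubator. Area under the curve, taken by the trapezoidal rule up to the start of stationary phase, was normalised to same-plate vehicle wells, and the median of three biological replicates is listed.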

P. vulgatus WT = experiment: as above
Procedure, shortened: as §2

[3] = system: S. enterica typhimurium WT; experiment: as above
Procedure, shortened: as §2

[4] = system: S. enterica typhimurium tolC KO; experiment: as above
Procedure, shortened: as §2

Measured: growth AUC normalised to DMSO control
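Wherever growth AUC normalised to DMSO control (median) is given: active when median AUC fell below 0.1.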

CCC(=O)O[C@@H](O[P@](=O)(CCCCc1ccccc1)CC(=O)N1C[C@H](C2CCCCC2)C[C@H]1C(=O)O)C(C)C [Fosinopril]
inactive: [1] 1 | Shigella flexneri 1.04 | Vibrio cholerae 1.05 | [2] 1 | P. vulgatus RND KO 0.998 | P. vulgatus WT 1.02 | [3] 1 | [4] 1.01

c1ccc2[nH]c(-c3cscn3)nc2c1 [Tiabendazole]
inactive: [1] 0.97 | Shigella flexneri 0.954 | Vibrio cholerae 0.956 | [2] 0.975 | P. vulgatus RND KO 0.971 | P. vulgatus WT 0.971 | [3] 1 | [4] 0.995

Cc1ccc(S(=O)(=O)NC(=O)NN2CCCCCC2)cc1 [Tolazamide]
inactive: [1] 1.02 | Shigella flexneri 1.04 | Vibrio cholerae 1.03 | [2] 0.997 | P. vulgatus RND KO 1.01 | P. vulgatus WT 1.02 | [3] 1.01 | [4] 0.999

Cc1nnc(SCC2=C(C(=O)O)N3C(=O)[C@@H](NC(=O)Cn4cnnn4)[C@H]3SC2)s1 [Cefazolin sodium salt]
active: [1] 0.00502 | Shigella flexneri 0.0191 | Vibrio cholerae 0.126 | [2] 0.0805 | P. vulgatus RND KO 0.0126 | P. vulgatus WT 0.0107 | [3] 0.00709 | [4] 0.00476

COc1ccccc1N1CCN(CC(O)COc2cccc3ccccc23)CC1 (configuration not stated) [Naftopidil dihydrochloride]
inactive: [1] 1.01 | Shigella flexneri 1 | Vibrio cholerae 0.894 | [2] 0.991 | P. vulgatus RND KO 0.933 | P. vulgatus WT 0.971 | [3] 1.01 | [4] 0.914

CCN(CC)CCNc1ccc(CO)c2sc3ccccc3c(=O)c12 [Hycanthone]
inactive: [1] 0.936 | Shigella flexneri 0.984 | Vibrio cholerae 0.879 | [2] 0.991 | P. vulgatus RND KO 0.994 | P. vulgatus WT 0.96 | [3] 0.993 | [4] 0.163

CC(=O)CC(c1ccc([N+](=O)[O-])cc1)c1c(O)c2ccccc2oc1=O (configuration not stated) [Acenocoumarol]
inactive: [1] 0.985 | Shigella flexneri 1.01 | Vibrio cholerae 0.938 | [2] 0.991 | P. vulgatus RND KO 1.07 | P. vulgatus WT 1.06 | [3] 0.999 | [4] 0.999

CC(=O)NCCCS(=O)(=O)O [Acamprosate calcium]
inactive: [1] 1 | Shigella flexneri 1.02 | Vibrio cholerae 1 | [2] 0.99 | P. vulgatus RND KO 1.02 | P. vulgatus WT 1.03 | [3] 1 | [4] 0.996

CCCCc1cc2ccccc2c(OCCN(C)C)n1 [Dimethisoquin hydrochloride]
inactive: [1] 1 | Shigella flexneri 1.03 | [2] 1.02 | P. vulgatus RND KO 1 | P. vulgatus WT 1.02 | [3] 0.997 | [4] 0.918
active: Vibrio cholerae 0.866

CCN1CCC[C@H]1CNC(=O)c1c(OC)ccc(Br)c1OC [Remoxipride hydrochloride]
inactive: [1] 1.01 | Shigella flexneri 1.04 | Vibrio cholerae 1.03 | [2] 1.01 | P. vulgatus RND KO 1.03 | P. vulgatus WT 1.06 | [3] 1.01 | [4] 1.01

Cc1cc(=O)n(-c2ccccc2)n1C [Antipyrine]
inactive: [1] 1 | Shigella flexneri 1.01 | Vibrio cholerae 1.01 | [2] 1 | P. vulgatus RND KO 1 | P. vulgatus WT 1.04 | [3] 0.989 | [4] 1.01

CN1CCN(CCCN2c3ccccc3Sc3ccc(S(=O)(=O)N(C)C)cc32)CC1 [Thioproperazine dimesylate]
inactive: [1] 0.999 | Shigella flexneri 0.986 | Vibrio cholerae 0.968 | [2] 1 | P. vulgatus RND KO 1.03 | P. vulgatus WT 1.01 | [3] 0.994 | [4] 0.96

CC(=O)S[C@@H]1CC2=CC(=O)CC[C@]2(C)[C@H]2CC[C@@]3(C)[C@@H](CC[C@@]34CCC(=O)O4)[C@H]12 [Spironolactone]
inactive: [1] 0.983 | Shigella flexneri 0.981 | Vibrio cholerae 0.954 | [2] 1.02 | P. vulgatus RND KO 1.02 | P. vulgatus WT 1.02 | [3] 0.998 | [4] 0.981

CO[C@H]1C[C@H](O[C@H]2[C@H](C)[C@@H](O[C@@H]3O[C@H](C)C[C@H](N(C)C)[C@H]3OC(C)=O)[C@@H](C)C[C@@]3(CO3)C(=O)[C@H](C)[C@@H](OC(C)=O)[C@@H](C)[C@@H](C)OC(=O)[C@@H]2C)O[C@@H](C)[C@@H]1OC(C)=O [Troleandomycin]
active: P. vulgatus RND KO 0.0116 | P. vulgatus WT 0.00916
inactive: [1] 0.998 | Shigella flexneri 1.01 | Vibrio cholerae 0.882 | [2] 0.999 | [3] 0.988 | [4] 0.207

CC(Cc1cccc(C(F)(F)F)c1)NCCOC(=O)c1ccccc1 (configuration not stated) [Benfluorex]
inactive: [1] 0.94 | Shigella flexneri 0.968 | [2] 1.01 | P. vulgatus RND KO 0.956 | P. vulgatus WT 0.975 | [3] 0.986 | [4] 0.98
active: Vibrio cholerae 0.869

CC(=O)NS(=O)(=O)c1ccc(N)cc1 [Sulfacetamide sodic hydrate]
inactive: [1] 1 | Shigella flexneri 1.01 | Vibrio cholerae 0.988 | [2] 0.998 | P. vulgatus RND KO 1.01 | P. vulgatus WT 1.05 | [3] 1.01 | [4] 0.997

O=C(O)CCCC[C@@H]1SC[C@@H]2NC(=O)N[C@@H]21 [Biotin]
inactive: [1] 0.992 | Shigella flexneri 0.975 | Vibrio cholerae 1 | [2] 0.946 | P. vulgatus RND KO 1.01 | P. vulgatus WT 1.03 | [3] 1 | [4] 1

COCCc1ccc(OCC(O)CNC(C)C)cc1 (stereo not drawn) [Metoprolol-(+)-tartrate salt]
inactive: [1] 0.996 | Shigella flexneri 0.977 | Vibrio cholerae 0.998 | [2] 0.996 | P. vulgatus RND KO 1.01 | P. vulgatus WT 1.03 | [3] 1 | [4] 1.01

Cc1cccc(Nc2ccccc2C(=O)O)c1C [Mefenamic acid]
inactive: [1] 1 | Shigella flexneri 1.01 | Vibrio cholerae 0.926 | [2] 1 | P. vulgatus RND KO 0.958 | P. vulgatus WT 0.979 | [3] 0.985 | [4] 1.01

COc1cc2ncnc(Nc3ccc(F)c(Cl)c3)c2cc1OCCCN1CCOCC1 [Gefitinib]
inactive: [1] 1.01 | Shigella flexneri 1.02 | Vibrio cholerae 1 | [2] 0.983 | P. vulgatus RND KO 1.07 | P. vulgatus WT 1.07 | [3] 1.01 | [4] 0.928

CC(=O)Nc1nnc(S(N)(=O)=O)s1 [Acetazolamide]
inactive: [1] 0.969 | Shigella flexneri 0.962 | Vibrio cholerae 1.03 | [2] 0.984 | P. vulgatus RND KO 0.995 | P. vulgatus WT 0.974 | [3] 0.994 | [4] 0.998

Oc1c(Cl)cc(Cl)c(Cl)c1Cc1c(O)c(Cl)cc(Cl)c1Cl [Hexachlorophene]
active: Vibrio cholerae 0.0587 | [2] 0.411 | P. vulgatus RND KO 0.00764 | P. vulgatus WT 0.00869 | [4] 0.00738
inactive: [1] 0.941 | Shigella flexneri 1.04 | [3] 0.972

NCc1ccc(S(N)(=O)=O)cc1 [Mafenide hydrochloride]
inactive: [1] 1 | Shigella flexneri 0.998 | Vibrio cholerae 1.03 | [2] 0.969 | P. vulgatus RND KO 0.963 | P. vulgatus WT 0.815 | [3] 1.01 | [4] 1

CC(=O)CCCCn1c(=O)c2c(ncn2C)n(C)c1=O [Pentoxifylline]
inactive: [1] 1 | Shigella flexneri 0.979 | Vibrio cholerae 0.967 | [2] 0.989 | P. vulgatus RND KO 0.983 | P. vulgatus WT 0.99 | [3] 1 | [4] 0.987

CN1[C@@H]2CC[C@H]1C[C@@H](OC(c1ccccc1)c1ccccc1)C2 [Benztropine mesylate]
inactive: [1] 1 | Shigella flexneri 1.01 | Vibrio cholerae 1 | [2] 1.01 | P. vulgatus RND KO 0.944 | P. vulgatus WT 0.904 | [3] 0.998 | [4] 0.195

CC(=O)/N=c1/sc(S(N)(=O)=O)nn1C [Methazolamide]
inactive: [1] 0.99 | Shigella flexneri 1.04 | Vibrio cholerae 1.05 | [2] 0.979 | P. vulgatus RND KO 1.07 | P. vulgatus WT 1.06 | [3] 1.01 | [4] 1.02

CC[C@H](C)[C@H](N)C1=N[C@H](C(=O)N[C@@H](CC(C)C)C(=O)N[C@H](CCC(=O)O)C(=O)N[C@H](C(=O)N[C@H]2CCCCNC(=O)[C@H](CC(N)=O)NC(=O)[C@@H](CC(=O)O)NC(=O)[C@H](Cc3cnc[nH]3)NC(=O)[C@@H](Cc3ccccc3)NC(=O)[C@H]([C@@H](C)CC)NC(=O)[C@@H](CCCN)NC2=O)[C@@H](C)CC)CS1 [Bacitracin]
inactive: [1] 0.996 | Shigella flexneri 0.98 | Vibrio cholerae 1.15 | [2] 0.976 | P. vulgatus RND KO 0.137 | P. vulgatus WT 0.104 | [3] 1.01 | [4] 1.01

CCN(CC)CCNC(=O)c1cc(Cl)c(N)cc1OC [Metoclopramide monohydrochloride]
inactive: [1] 0.994 | Shigella flexneri 0.978 | Vibrio cholerae 0.989 | [2] 0.993 | P. vulgatus RND KO 0.977 | P. vulgatus WT 0.971 | [3] 1 | [4] 1

CCCCc1nc(Cl)c(CO)n1Cc1ccc(-c2ccccc2-c2nnn[nH]2)cc1 [Losartan]
inactive: [1] 1.03 | Shigella flexneri 1.03 | Vibrio cholerae 1.04 | [2] 1.02 | P. vulgatus RND KO 0.974 | P. vulgatus WT 0.977 | [3] 1 | [4] 0.995
